The record followed here is PubChem BioAssay (EPA / NIEHS).

Records with an inconclusive call do not appear. The source made the active and inactive calls. The calls were made as follows, unless noted: active = hit-call score of the fitted dose curve at least 0.9, where 1 is the maximum; inactive = score below 0.9.

Assay [1] in a line: BSK_3C_VCAM1: BioMAP Diversity Plus: 3C Assay for Vascular cell adhesion molecule 1 (VCAM1) Biomarker Activity (AID 2282999). Conditions: BioMAP 3C HUVEC, VCAM1 ELISA, cytokine-stimulated; actives raise or lower the signal. The method in brief:
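Human umbilical vein endothelial cells (3C system), biomarker read by ELISA 24 h after dosing; bidirectional fit against DMSO baseline. Cytotoxicity tracked by SRB total-protein staining in parallel cultures at biomarker time.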
For orientation: ELISA stands for enzyme-linked immunosorbent assay.

The nature of assay [2]: BSK_4H_Eotaxin3: BioMAP Diversity Plus: 4H Assay for Eotaxin 3 Biomarker Activity (AID 2283000).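 As to outcome: CCL26 protein level quantified by ELISA in parallel with SRB cytotoxicity check.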 Conditions: primary human endothelial cells (HUVEC); actives raise or lower the signal. In outline: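 Endothelial primary cells (human umbilical vein) exposed to compound for 24 h. ELISA detection of Eotaxin-3.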
Read-out in assay [3]: Intercellular Adhesion Molecule 1 (ICAM1), ICAM1 (gene 3383)
Briefly: BSK_3C_ICAM1: BioMAP Diversity Plus: 3C Assay for Intercellular Adhesion Molecule 1 (ICAM1) Biomarker Activity (AID 2283003). As to conditions: primary human endothelial cells (HUVEC); actives raise or lower the signal. The method in brief:
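Human vascular endothelial primary cells, 3C conditions, 24 h treatment. ICAM-1 by ELISA.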

Assay [4] has as its target human Retinoic Acid Receptor beta (RARb), RARB (gene 5915) (UniProt P10826). Briefly: ATG_RARb_TRANS: Attagene TRANS-FACTORIAL HepG2 Assay for human Retinoic Acid Receptor beta (AID 2283004; active = hit-call score of the fitted dose curve at least 0.9, where 1 is the maximum). In outline: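 HepG2, transient MRTU transfection, NR–Gal4 chimera, 24 h treatment; RT-PCR plus CE fluorescence detection of reporter mRNA; gain of signal vs DMSO.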
Assay [5] can be described thus: BSK_3C_Proliferation: Cell Proliferation Assessment in the BioMAP Diversity Plus: 3C Assay (AID 2283006).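 As to AC50: potency may reflect either rise or fall in cell number versus DMSO.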 Conditions: primary human endothelial cells (HUVEC). The method in brief:
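Proliferation of human vascular endothelial primary cells after 48 h dosing, quantified as SRB-stained protein at 560 nm relative to DMSO.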

The target of assay [6] is Peroxisome proliferator-activated receptor gamma (Homo sapiens) (UniProt P37231). As to the kind of experiment: ATG_PPARg_TRANS: Attagene TRANS-FACTORIAL HepG2 Assay for human Peroxisome Proliferator-activated Receptor-gamma (PPARg) (AID 2283007; active = hit-call score of the fitted dose curve at least 0.9, where 1 is the maximum). In outline:
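A TRANS-format multiplexed reporter assay measures activity of an exogenous chimeric NR-Gal4 protein in HepG2 cells. After 24 h of chemical exposure, reporter transcripts are amplified, fluorescently labelled and sized by capillary electrophoresis, with gain of signal scored against DMSO.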

The target in assay [7] is human Retinoic Acid Receptor gamma (RARg), RARG (gene 5916) (UniProt P13631). Briefly: ATG_RARg_TRANS: Attagene TRANS-FACTORIAL HepG2 Assay for human Retinoic Acid Receptor gamma (RARg) (AID 2283009; active = hit-call score of the fitted dose curve at least 0.9, where 1 is the maximum). The method in brief: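 HepG2, RARg-GAL4 TRANS system, 24 h exposure; reporter mRNA by RT-PCR + CE fluorescence; increase over DMSO.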
Assay [8] deals with human RAR-related Orphan Receptor gamma (RORg), RORC (gene 6097) (UniProt P51449). Briefly: ATG_RORg_TRANS: Attagene TRANS-FACTORIAL HepG2 Assay for human RAR-related Orphan Receptor gamma (RORg) (AID 2283011; active = hit-call score of the fitted dose curve at least 0.9, where 1 is the maximum). In outline: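 Activity is scored as increase in GAL4-UAS reporter mRNA over DMSO, detected by fluorescent RT-PCR and capillary electrophoresis in HepG2 cells transiently expressing a RORg-Gal4 chimera, 24 h after dosing.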

Read-out in assay [9]: E-selectin (Homo sapiens) (UniProt P16581)
As to the kind of experiment: BSK_3C_Eselectin: BioMAP Diversity Plus: 3C Assay for Eselectin Biomarker Activity (AID 2283015).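 As to outcome: cell surface E-selectin protein quantified by ELISA 24 h after dosing.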 As to conditions: primary human endothelial cells (HUVEC); actives raise or lower the signal. In outline: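 Human vascular endothelium from umbilical vein is exposed to test chemicals for 24 h. E-selectin levels are read by ELISA and compared with DMSO controls.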

Read-out in assay [10]: Interleukin-1 alpha (IL1a), IL1A (gene 3552)
As to the kind of experiment: BSK_BE3C_IL1a: BioMAP Diversity Plus: BE3C Assay for Interleukin-1 alpha (IL1a) Biomarker Activity (AID 2283016). Conditions: primary human bronchial epithelial cells; actives raise or lower the signal. The method in brief:
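Cultures of primary human bronchial epithelial cells receive test chemical. After 24 h, IL-1a is quantified by ELISA, while parallel wells are fixed in TCA and SRB-stained for total protein. Changes in either direction are fitted relative to DMSO.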

Read-out in assay [11]: Monocyte Chemoattractant Protein-1 (MCP1), CCL2 (gene 6347)
As to the kind of experiment: BSK_3C_MCP1: BioMAP Diversity Plus: 3C Assay for Monocyte Chemoattractant Protein-1 (MCP1) Biomarker Activity (AID 2283017). Conditions: primary human endothelial cells (HUVEC); actives raise or lower the signal. In outline: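 Endothelial cells from human umbilical vein are dosed with chemical, cultured 24 h, then assayed for MCP-1 by ELISA; both increases and decreases are modelled against DMSO controls.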

Read-out in assay [12]: Monocyte Chemoattractant Protein-1 (MCP1), CCL2 (gene 6347)
Briefly: BSK_4H_MCP1: BioMAP Diversity Plus: 4H Assay for Monocyte Chemoattractant Protein-1 (MCP1) Biomarker Activity (AID 2283018). Conditions: primary human endothelial cells (HUVEC); actives raise or lower the signal. In outline:
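Readout: MCP-1 ELISA on compound-treated HUVEC, sampled 24 h post-dosing. Baseline and negative control DMSO; bidirectional fit. Overt toxicity checked alongside by sulforhodamine B protein staining at time of biomarker measurement.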

Assay [13] addresses human Peroxisome Proliferator-activated Receptor alpha (PPARa), PPARA (gene 5465) (UniProt Q07869). As to the kind of experiment: ATG_PPARa_TRANS: Attagene TRANS-FACTORIAL HepG2 Assay for human Peroxisome Proliferator-activated Receptor alpha (PPARa) (AID 2283001; active = hit-call score of the fitted dose curve at least 0.9, where 1 is the maximum). In outline:
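Measures transcriptional activity of an exogenous chimeric PPARa-Gal4 protein in transiently transfected HepG2 cells after 24 h dosing. Reporter mRNA quantified via RT-PCR and capillary electrophoresis; DMSO served as negative control.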

Assay [14] addresses Retinoic acid receptor alpha (Homo sapiens) (UniProt P10276). Briefly: ATG_RARa_TRANS: Attagene TRANS-FACTORIAL HepG2 Assay for human Retinoic Acid Receptor alpha (RARa) (AID 2283005; active = hit-call score of the fitted dose curve at least 0.9, where 1 is the maximum;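 as to AC50: potency for increased reporter signal meaning RARa activation over DMSO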). In outline:
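HepG2 transiently transfected with multiplex GAL4-UAS reporter units including a human RARa–GAL4 chimera; 24 h compound exposure. Reporter mRNA quantified by RT-PCR, 6-FAM labeling and capillary electrophoresis; gain of signal versus DMSO.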

Assay [15] concerns the target Nuclear receptor subfamily 1 group I member 2 (Homo sapiens) (UniProt O75469). Briefly: ATG_PXR_TRANS: Attagene TRANS-FACTORIAL HepG2 Assay for human Pregnane X Receptor (PXR) (AID 2283008; active = hit-call score of the fitted dose curve at least 0.9, where 1 is the maximum). In outline:
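Read-out is fluorescence of labelled reporter cDNA fragments separated by capillary electrophoresis after RT-PCR and HpaI digestion. Source: HepG2 cells carrying PXR-GAL4/UAS reporter constructs, treated 24 h; activity fitted upward relative to DMSO.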

The target of assay [16] is human RAR-related Orphan Receptor beta (RORb), RORB (gene 6096) (UniProt Q92753). As to the kind of experiment: ATG_RORb_TRANS: Attagene TRANS-FACTORIAL HepG2 Assay for human RAR-related Orphan Receptor beta (RORb) (AID 2283010; active = hit-call score of the fitted dose curve at least 0.9, where 1 is the maximum). In outline:
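In this TRANS-format test, human HepG2 cells express chimeric NR-Gal4 fusion proteins driving GAL4-UAS reporters. After 24 h dosing, reporter transcripts are measured by fluorescent RT-PCR/capillary electrophoresis, with DMSO as negative control.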

Assay [17] concerns the target human Retinoid X Receptor beta (RXRb), RXRB (gene 6257) (UniProt P28702). Briefly: ATG_RXRb_TRANS: Attagene TRANS-FACTORIAL HepG2 Assay for human Retinoid X Receptor beta (RXRb) (AID 2283013; active = hit-call score of the fitted dose curve at least 0.9, where 1 is the maximum). In outline: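 Multiplexed TRANS reporter assay in HepG2; 24 h dosing; reporter mRNA by RT-PCR/CE fluorescence; gain-of-signal relative to DMSO.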
Assay [18] concerns the target human Thyroid Receptor alpha (THRa1), THRA (gene 7067) (UniProt P10827). As to the kind of experiment: ATG_THRa1_TRANS: Attagene TRANS-FACTORIAL HepG2 Assay for human Thyroid Receptor alpha (THRa1) (AID 2283014; active = hit-call score of the fitted dose curve at least 0.9, where 1 is the maximum). In outline: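 First, HepG2 cells receive multiple GAL4-UAS reporter units and the chimeric receptor. They are then dosed for 24 h, after which RNA is reverse-transcribed, amplified, labelled, HpaI-cut and sized by capillary electrophoresis; gain relative to DMSO is scored.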

Sequence of human RAR-related Orphan Receptor gamma (RORg), RORC (gene 6097) (P51449 whole entry, looked up, the tested form may be a part): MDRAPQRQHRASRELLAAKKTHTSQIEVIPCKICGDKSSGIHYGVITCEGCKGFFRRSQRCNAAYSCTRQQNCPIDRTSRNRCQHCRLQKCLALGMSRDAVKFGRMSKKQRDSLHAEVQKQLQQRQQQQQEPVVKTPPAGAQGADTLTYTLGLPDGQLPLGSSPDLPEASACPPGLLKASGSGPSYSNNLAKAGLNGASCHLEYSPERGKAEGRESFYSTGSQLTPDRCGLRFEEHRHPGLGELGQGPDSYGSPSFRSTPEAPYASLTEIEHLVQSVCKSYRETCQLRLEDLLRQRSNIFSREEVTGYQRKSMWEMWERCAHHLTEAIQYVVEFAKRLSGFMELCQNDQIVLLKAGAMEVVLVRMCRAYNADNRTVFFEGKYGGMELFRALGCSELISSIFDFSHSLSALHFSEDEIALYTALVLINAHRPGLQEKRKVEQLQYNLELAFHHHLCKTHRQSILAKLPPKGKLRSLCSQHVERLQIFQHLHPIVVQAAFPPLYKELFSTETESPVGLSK
Sequence of human RAR-related Orphan Receptor beta (RORb), RORB (gene 6096) (Q92753 whole entry, looked up, the tested form may be a part): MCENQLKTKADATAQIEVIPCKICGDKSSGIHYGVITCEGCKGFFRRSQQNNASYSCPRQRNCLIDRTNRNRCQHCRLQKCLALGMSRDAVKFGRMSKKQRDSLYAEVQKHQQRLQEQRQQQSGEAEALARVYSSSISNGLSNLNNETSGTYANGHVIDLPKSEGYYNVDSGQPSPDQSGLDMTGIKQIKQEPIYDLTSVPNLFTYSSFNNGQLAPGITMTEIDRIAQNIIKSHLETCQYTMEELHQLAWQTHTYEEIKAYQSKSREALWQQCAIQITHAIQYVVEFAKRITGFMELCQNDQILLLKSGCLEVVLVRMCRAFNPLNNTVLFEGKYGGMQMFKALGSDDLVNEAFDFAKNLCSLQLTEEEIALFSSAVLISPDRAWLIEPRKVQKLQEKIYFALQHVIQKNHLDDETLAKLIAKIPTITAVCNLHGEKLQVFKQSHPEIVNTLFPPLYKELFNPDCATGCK
Sequence of Peroxisome proliferator-activated receptor gamma (Homo sapiens) (P37231 whole entry, looked up, the tested form may be a part): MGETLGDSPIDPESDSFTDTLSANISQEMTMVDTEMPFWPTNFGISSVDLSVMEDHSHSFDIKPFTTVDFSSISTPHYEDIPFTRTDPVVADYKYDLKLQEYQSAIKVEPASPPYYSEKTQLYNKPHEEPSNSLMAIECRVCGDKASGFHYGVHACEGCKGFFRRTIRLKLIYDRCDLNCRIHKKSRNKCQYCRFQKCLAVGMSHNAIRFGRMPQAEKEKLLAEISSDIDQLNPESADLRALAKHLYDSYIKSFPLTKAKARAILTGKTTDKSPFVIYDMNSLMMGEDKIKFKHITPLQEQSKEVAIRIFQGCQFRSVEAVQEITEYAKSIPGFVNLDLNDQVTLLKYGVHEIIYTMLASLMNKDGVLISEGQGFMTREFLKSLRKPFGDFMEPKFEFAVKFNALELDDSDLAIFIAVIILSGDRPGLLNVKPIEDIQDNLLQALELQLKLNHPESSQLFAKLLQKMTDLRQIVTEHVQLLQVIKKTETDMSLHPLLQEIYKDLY
Sequence of human Retinoic Acid Receptor gamma (RARg), RARG (gene 5916) (P13631 whole entry, looked up, the tested form may be a part): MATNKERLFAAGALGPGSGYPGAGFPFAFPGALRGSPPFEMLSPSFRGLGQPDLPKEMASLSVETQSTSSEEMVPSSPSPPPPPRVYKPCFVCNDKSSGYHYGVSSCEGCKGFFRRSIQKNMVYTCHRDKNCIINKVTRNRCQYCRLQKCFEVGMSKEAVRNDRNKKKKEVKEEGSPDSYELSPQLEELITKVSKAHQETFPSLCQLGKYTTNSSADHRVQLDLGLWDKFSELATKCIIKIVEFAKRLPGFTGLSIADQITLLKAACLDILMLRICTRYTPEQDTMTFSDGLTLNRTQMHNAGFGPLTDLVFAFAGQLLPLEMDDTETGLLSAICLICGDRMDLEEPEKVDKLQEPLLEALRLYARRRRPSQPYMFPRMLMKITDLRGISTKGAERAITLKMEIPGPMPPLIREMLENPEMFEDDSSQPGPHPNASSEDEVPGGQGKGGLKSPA
Sequence of E-selectin (Homo sapiens) (P16581 whole entry, looked up): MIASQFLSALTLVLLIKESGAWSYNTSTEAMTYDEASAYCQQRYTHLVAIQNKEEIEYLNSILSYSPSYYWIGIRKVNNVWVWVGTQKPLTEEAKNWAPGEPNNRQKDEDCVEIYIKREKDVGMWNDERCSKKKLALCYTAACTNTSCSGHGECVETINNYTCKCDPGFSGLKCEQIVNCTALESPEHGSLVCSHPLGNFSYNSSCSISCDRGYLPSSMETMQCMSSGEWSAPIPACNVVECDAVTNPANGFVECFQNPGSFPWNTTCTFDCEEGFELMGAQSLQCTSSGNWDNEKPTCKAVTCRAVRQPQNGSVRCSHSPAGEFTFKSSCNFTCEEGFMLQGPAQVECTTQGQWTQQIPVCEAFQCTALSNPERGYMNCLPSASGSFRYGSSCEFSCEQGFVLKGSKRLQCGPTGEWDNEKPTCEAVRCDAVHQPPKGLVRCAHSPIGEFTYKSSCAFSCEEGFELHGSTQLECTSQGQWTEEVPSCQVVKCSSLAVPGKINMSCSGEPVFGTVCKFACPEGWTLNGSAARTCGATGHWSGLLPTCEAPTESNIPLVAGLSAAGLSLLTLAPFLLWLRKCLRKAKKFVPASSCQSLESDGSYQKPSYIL
Sequence of human Retinoid X Receptor beta (RXRb), RXRB (gene 6257) (P28702 whole entry, looked up, the tested form may be a part): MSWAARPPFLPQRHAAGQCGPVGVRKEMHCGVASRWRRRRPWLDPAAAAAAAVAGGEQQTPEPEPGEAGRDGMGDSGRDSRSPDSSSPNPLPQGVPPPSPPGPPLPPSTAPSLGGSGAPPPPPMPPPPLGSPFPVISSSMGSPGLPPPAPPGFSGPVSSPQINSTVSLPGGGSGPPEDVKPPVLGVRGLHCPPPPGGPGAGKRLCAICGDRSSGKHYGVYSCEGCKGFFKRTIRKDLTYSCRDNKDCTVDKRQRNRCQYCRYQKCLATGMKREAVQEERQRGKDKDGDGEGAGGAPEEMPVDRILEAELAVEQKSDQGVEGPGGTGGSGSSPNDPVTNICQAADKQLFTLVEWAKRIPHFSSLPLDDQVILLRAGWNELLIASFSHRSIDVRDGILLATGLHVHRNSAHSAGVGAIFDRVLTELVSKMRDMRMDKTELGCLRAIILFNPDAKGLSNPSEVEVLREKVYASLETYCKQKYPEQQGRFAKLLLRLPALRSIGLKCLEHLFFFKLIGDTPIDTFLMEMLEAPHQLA
Sequence of human Peroxisome Proliferator-activated Receptor alpha (PPARa), PPARA (gene 5465) (Q07869 whole entry, looked up, the tested form may be a part): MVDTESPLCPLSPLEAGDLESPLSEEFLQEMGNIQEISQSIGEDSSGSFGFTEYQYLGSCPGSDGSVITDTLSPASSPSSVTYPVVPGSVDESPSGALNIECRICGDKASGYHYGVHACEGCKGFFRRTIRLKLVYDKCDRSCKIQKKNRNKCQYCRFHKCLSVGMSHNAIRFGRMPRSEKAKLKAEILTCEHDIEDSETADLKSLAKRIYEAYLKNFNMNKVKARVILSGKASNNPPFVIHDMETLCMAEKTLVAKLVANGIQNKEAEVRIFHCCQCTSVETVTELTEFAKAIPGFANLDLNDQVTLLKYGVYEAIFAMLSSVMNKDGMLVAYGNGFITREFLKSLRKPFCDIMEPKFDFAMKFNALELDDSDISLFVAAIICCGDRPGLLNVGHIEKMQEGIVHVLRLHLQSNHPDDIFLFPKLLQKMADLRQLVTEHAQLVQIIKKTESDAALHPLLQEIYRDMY
Sequence of Nuclear receptor subfamily 1 group I member 2 (Homo sapiens) (O75469 whole entry, looked up, the tested form may be a part): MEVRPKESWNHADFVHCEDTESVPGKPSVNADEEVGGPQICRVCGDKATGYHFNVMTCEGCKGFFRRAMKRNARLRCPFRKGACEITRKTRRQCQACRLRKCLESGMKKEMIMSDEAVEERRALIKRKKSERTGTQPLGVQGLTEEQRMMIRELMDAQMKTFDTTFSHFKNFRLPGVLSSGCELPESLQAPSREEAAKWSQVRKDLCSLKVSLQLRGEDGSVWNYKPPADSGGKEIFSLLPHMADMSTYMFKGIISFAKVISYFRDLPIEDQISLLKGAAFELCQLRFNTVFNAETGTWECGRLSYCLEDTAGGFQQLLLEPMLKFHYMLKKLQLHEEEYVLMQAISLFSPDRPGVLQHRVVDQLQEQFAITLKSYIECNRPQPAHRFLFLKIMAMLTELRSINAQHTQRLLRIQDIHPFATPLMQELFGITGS
Sequence of Retinoic acid receptor alpha (Homo sapiens) (P10276 whole entry, looked up, the tested form may be a part): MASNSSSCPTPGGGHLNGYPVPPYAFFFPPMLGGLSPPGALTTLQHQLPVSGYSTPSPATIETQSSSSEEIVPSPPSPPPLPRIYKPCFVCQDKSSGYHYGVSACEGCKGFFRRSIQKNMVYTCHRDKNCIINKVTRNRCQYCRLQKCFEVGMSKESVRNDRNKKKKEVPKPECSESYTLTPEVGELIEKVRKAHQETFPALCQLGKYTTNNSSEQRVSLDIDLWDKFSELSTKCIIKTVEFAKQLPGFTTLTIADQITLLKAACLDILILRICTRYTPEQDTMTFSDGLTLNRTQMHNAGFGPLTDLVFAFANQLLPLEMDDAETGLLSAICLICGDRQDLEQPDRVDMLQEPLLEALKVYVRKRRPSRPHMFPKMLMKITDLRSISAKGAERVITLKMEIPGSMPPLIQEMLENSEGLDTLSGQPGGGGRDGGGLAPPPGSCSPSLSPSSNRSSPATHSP
Sequence of human Retinoic Acid Receptor beta (RARb), RARB (gene 5915) (P10826 whole entry, looked up, the tested form may be a part): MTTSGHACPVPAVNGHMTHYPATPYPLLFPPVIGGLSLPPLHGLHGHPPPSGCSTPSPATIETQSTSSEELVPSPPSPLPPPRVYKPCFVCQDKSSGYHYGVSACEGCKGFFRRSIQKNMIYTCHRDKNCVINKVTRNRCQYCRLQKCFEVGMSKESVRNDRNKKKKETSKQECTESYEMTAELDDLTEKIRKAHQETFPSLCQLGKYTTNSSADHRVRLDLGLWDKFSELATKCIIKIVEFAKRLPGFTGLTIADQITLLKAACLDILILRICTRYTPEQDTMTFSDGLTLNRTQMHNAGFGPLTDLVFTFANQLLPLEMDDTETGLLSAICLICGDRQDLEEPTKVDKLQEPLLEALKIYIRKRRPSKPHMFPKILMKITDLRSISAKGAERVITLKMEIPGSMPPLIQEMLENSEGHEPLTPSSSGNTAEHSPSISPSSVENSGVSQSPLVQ

As usually defined, the AC50 is the midpoint of the concentration-response curve, whichever way the signal moves. As for `CS/C(C)=N/OC(=O)N(C)SN(C)C(=O)O/N=C(\C)SC`, the concentration at half-maximal activity (AC50) was 24.6 µM (active) in [1]; 29.2 µM (active) in assay [2]; 31.6 µM (active) in assay [3]; 5.82 µM (active) in assay [5]; 30 µM (active) in assay [9]; 29.6 µM (active) in [11]. In addition, the AC50 in assay [12] was 29.3 µM (active). For the same molecule, the result in assay [4], in assay [6], in assay [7], in assay [8] and in assay [10] was inactive.
As for `Cc1c(F)c(F)c(COC(=O)C2C(/C=C(\Cl)C(F)(F)F)C2(C)C)c(F)c1F` (stereo not drawn), the result in assay [1], in [2], in [13], in assay [3], in assay [4] and in assay [6] was inactive. Further, the call in assay [7], in assay [16], in [17], in assay [10], in assay [11] and in [12] was inactive. Moreover, the AC50 in assay [14] is 36.7 µM (active); in assay [5] it was 20 µM (active); in assay [15] it was 22.6 µM (active); in assay [9], 12 µM (active).
Consider `COP(N)(=O)SC` (stereo not drawn), for which the outcome in assay [1], in assay [2], in assay [13], in assay [3], in assay [14] and in assay [5] was inactive. Moreover, the call in assay [6], in assay [15], in [7], in assay [16], in assay [8] and in [17] was inactive. Besides, the outcome in [9], in [10], in assay [11] and in assay [12] was inactive.
As to `O=C(O)c1nc(Cl)ccc1Cl`, the outcome in [1], in [2], in assay [13], in assay [3], in assay [5] and in [15] was inactive. The result in assay [16], in assay [8], in assay [17], in assay [18], in assay [9] and in [10] was inactive. Besides, the result in assay [11] and in [12] was inactive.
